Experiments:
[1] = tested on: Human papillomavirus type 1a protein E7 (residues 44-93); assay: small molecules binding HPV E7 44-93 – biochemical, small-molecule microarray, residues 44-93, 635 nm fluorescence, primary screen (AID 1108); conditions: fluorescence 635 nm, higher = more signal;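 note: E7 fragment applied at 1 µg/mL in TBST for 1 h at 4 C; score combines spot fluorescence with its signal to noise ratio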
[2] = hepatitis C replication reporter changes, two-sided – Huh7 cells, luciferase reporter, HCV replication inhibitor project, primary screen (AID 1109); conditions: Huh7 HCV replicon luciferase reporter, 48 h; higher = more signal;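 note: huh7 hepatoma cells harbouring a luciferase neomycin HCV replicon reporter; luciferase luminescence as measure of HCV replicon replication; test concentration not given here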
[3] = biological target: Left-right determination factor 2 (Homo sapiens) (UniProt O00292); assay: small molecules binding LEFTY2 protein – biochemical, small-molecule microarray, 635 nm fluorescence scan, primary screen (AID 1110); conditions: higher = more signal
Chain of Left-right determination factor 2 (Homo sapiens) (O00292 whole entry, looked up): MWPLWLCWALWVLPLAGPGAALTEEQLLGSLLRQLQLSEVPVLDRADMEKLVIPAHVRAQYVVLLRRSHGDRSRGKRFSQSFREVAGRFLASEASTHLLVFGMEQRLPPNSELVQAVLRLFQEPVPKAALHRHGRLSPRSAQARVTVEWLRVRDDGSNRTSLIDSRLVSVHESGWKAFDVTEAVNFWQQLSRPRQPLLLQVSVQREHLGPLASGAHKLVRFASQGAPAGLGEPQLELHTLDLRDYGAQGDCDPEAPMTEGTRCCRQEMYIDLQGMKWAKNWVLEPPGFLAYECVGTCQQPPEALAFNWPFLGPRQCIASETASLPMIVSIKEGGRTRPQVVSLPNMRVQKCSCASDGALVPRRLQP

[4] = biological target: Calmodulin-1 (Homo sapiens) (UniProt P0DP23); assay: small molecules binding calmodulin-1 with EGTA – biochemical, small-molecule microarray, Cy5-labelled CALM1, profiling panel (AID 1111); conditions: Cy5-CALM1 binding fluorescence, higher = more signal;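 note: labelled calmodulin applied in Tris saline Tween buffer holding calcium plus EGTA and DTT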
[5] = biological target: Calmodulin-1 (Homo sapiens) (UniProt P0DP23); assay: small molecules binding Ca-loaded calmodulin-1 – biochemical, small-molecule microarray, Cy5-labelled CALM1, plus calcium, artefact control for SMM control-protein annotation, profiling panel (AID 1112); conditions: Cy5-CALM1 binding fluorescence, higher = more signal;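 note: score merges spot fluorescence with signal to noise from triplicate slides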
[6] = probe aWnt5a binding to arrayed compounds – biochemical, biotinylated probe, 635/667 nm fluorescence, primary screen (AID 1113); conditions: small-molecule microarray, higher = more signal;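 note: score merges 667 nm fluorescence intensity with signal-to-noise per printed feature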
[7] = probe aShh binding to arrayed compounds – biochemical, biotinylated probe, 635/667 nm fluorescence, primary screen (AID 1114); conditions: small-molecule microarray, higher = more signal;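 note: probe is biotin-labelled aShh protein from a stem cell growth factor screen; measures binding of labelled protein to compounds printed on the slide; score merges feature fluorescence at 667 nm with signal-to-noise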
[8] = probe aNog binding to arrayed compounds – biochemical, biotinylated probe, 635/667 nm fluorescence, primary screen (AID 1115); conditions: small-molecule microarray, higher = more signal;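 note: probe is biotinylated aNog protein used at 0.15 µg/mL for 1 h at 4 C; z-score combines 667 nm fluorescence of each spot with its signal to noise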
[9] = biological target: Torsin-1A-interacting protein 1 (Homo sapiens) (UniProt Q5JTV8); assay: compound microarray binding of lysate hLAP1 – cell lysate, small-molecule microarray, COS7 lysate, 635/667 nm fluorescence, primary screen (AID 1116); conditions: 635 nm fluorescence, higher = more signal
Chain of Torsin-1A-interacting protein 1 (Homo sapiens) (Q5JTV8 whole entry, looked up): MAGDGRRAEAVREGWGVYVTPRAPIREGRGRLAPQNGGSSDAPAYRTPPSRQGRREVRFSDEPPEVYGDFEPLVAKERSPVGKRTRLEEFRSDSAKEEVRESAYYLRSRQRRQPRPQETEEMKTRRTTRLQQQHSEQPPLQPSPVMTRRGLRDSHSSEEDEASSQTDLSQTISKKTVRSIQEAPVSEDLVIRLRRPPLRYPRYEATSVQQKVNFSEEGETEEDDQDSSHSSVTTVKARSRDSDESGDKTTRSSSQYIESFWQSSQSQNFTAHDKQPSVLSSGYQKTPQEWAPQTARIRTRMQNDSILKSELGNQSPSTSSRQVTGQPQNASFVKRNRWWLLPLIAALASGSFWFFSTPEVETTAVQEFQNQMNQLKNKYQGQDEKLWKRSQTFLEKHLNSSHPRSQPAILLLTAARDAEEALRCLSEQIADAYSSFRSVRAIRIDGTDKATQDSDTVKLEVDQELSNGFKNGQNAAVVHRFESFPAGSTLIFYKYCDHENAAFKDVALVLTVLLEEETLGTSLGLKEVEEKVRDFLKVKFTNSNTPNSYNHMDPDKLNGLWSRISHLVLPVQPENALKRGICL

[10] = biological target: Alpha-bungarotoxin (Bungarus multicinctus) (UniProt P60615); assay: compounds binding labelled alpha-BTX control protein – biochemical, small-molecule microarray, Alexa647 label, 635/667 nm fluorescence, artefact control for SMM control protein annotation, profiling panel (AID 1117); conditions: alpha-BTX-A647 binding fluorescence, higher = more signal
Chain of Alpha-bungarotoxin (Bungarus multicinctus) (P60615 whole entry, looked up): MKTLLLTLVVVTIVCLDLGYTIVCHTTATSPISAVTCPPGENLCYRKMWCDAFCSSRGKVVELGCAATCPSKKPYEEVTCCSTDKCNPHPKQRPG

Structure (SMILES)	composite z-score [1]	z-score [2]	composite z-score [3]	composite z-score [4]	composite z-score [5]	composite z-score [6]	composite z-score [7]	composite z-score [8]	composite z-score [9]	composite z-score [10]
COc1ccccc1CN1C(=O)c2ccccc2[C@@H](C(=O)NCC(C)C)[C@@H]1c1ccc(CO)cc1	1.05	-0.541	0.13	0.139	-0.0968	-0.196	-0.776	-0.0069	0.741	-0.544
O=C1c2ccccc2[C@](Cc2ccccc2I)(C(=O)NC2CC2)[C@H](c2ccc(CO)cc2)N1Cc1ccccc1Cl	1.06	-1.4	-0.112	0.638	0.61	-0.0701	0.755	0.139	0.747	0.09
Cc1ccc(C(C)CC(O)C2C=CC3C(=O)N(Cc4ccccc4)C(=O)C3N2n2cnnc2)o1 (stereo not given)	1.22	0.236	-0.304	0.455	0.0454	0.688	0.765	2.12	0.342	0.279
COC(=O)[C@@]1(Cc2ccccc2)[C@H]2c3cc(C(=O)N(C)C)n(Cc4ccc(O)c(OC)c4)c3C[C@H]2CN1C(=O)c1ccccc1	1.45	-2.56	-0.276	1.46	1.17	0.75	0.16	-0.322	0.141	0.245
CCCCC=C[C@@H](NC(=O)CCc1ccccc1)c1ccccc1	1.38	-2.6	0.151	0.504	0.57	0.145	1.11	1.11	1.49	1.19
COc1ccc(C(=O)Nc2ccc3c(c2)[C@]2(O[C@@H](CCO)[C@H]([Si](C)(C)c4ccc(OC)cc4)[C@H]2C)C(=O)N3Cc2ccccc2)cc1	0.958	-5.23	0.793	0.475	0.57	-0.13	0.0062	-0.295	0.422	0.375
CC(C)N1CC=CC23O[C@@H]4C=CCOC(=O)[C@@H]4[C@H]2C(=O)N(CCCCCCO)[C@@H]3C1=O (stereo not given in full)	-0.433	-0.761	-0.651	-0.815	-0.289	-0.18	-0.116	-0.223	2.03	-0.92
CN1C(=O)C2C=CC(C(O)C3CCCCC3)N(N(c3ccccc3)c3ccccc3)C2C1=O (stereo not given)	-1.93	-0.15	-0.939	0.142	0.405	0.204	0.117	0.0294	0.0416	-0.232
COCCOC(=O)N1C(=O)[C@@]2(c3cc(C#CCCO)ccc31)[C@H](C(=O)N1CCc3cc(OC)c(OC)cc3C1)[C@H]1C(=O)O[C@H](c3ccccc3)[C@H](c3ccccc3)N1[C@@H]2c1ccc(OCCO)cc1	1.32	-1.32	0.887	0.842	0.224	-0.0731	-0.304	0.299	0.868	0.826
COCCOC(=O)N1C(=O)[C@@]2(c3cc(C#CCCO)ccc31)[C@H](C(=O)NC[C@H](O)c1ccccc1)[C@H]1C(=O)O[C@H](c3ccccc3)[C@H](c3ccccc3)N1[C@@H]2c1ccccc1OCCO	1.43	-1.31	0.966	0.362	-0.354	0.287	0.323	1.36	1.12	0.784
CC1=C2[C@@H](CCc3ccccc3)OB(O)C[C@@H]2[C@@H]2C(=O)C=CC(=O)[C@@H]2C1	0.808	-2.13	1.12	0.281	-0.172	0.0101	-0.214	-0.375	0.464	1.2
COc1ccc(C#Cc2ccc3c(c2)[C@]2(C(=O)N3)[C@H](C(=O)O)[C@H]3C(=O)O[C@H](c4ccccc4)[C@H](c4ccccc4)N3[C@@H]2c2ccc(OCCO)cc2)cc1	0.873	-1.92	0.336	2.25	0.87	-0.0617	0.0492	0.141	2	2.28
COC(=O)[C@@]1(Cc2ccccc2)[C@H]2c3cc(C(=O)N4CCCC4)n(Cc4ccc(OC(F)(F)F)cc4)c3C[C@H]2CN1C(=O)c1ccccc1	1.41	-1.95	-0.782	2.31	1.41	0.583	1.12	1.69	0.867	1.35
N#Cc1ccc(NN2C(C(O)c3ccco3)C=CC3C(=O)N(c4ccccc4)C(=O)C32)cc1 (stereo not given)	-0.345	-0.36	-0.0879	0.144	-0.539	0.0012	-0.0035	0.531	-0.247	0.518
COC(=O)[C@]1(Cc2ccccc2CN=[N+]=[N-])N=C(c2ccc(OCCCO)cc2)O[C@@H]1c1ccccc1	-1.61	-3.19	-1.63	-0.103	0.128	-0.228	-0.0793	-0.361	-1.18	1.13
COC(=O)[C@H]1N=C(c2ccc(OCCCO)cc2)O[C@H]1c1ccccc1CN=[N+]=[N-]	1.05	-2.03	-1.16	0.452	0.516	0.0495	0.105	1.64	0.431	0.534
C=C(C(=O)CC[C@H](OC(=O)c1cccnc1)c1ccc(OCCO)cc1)C(C)C	1.33	-3.29	0.242	0.098	-1.01	-0.0704	-0.142	-0.196	1.68	1.11

Structure (SMILES)	composite z-score [1]	z-score [2]	composite z-score [3]	composite z-score [4]	composite z-score [5]	composite z-score [6]	composite z-score [7]	composite z-score [8]	composite z-score [9]	composite z-score [10]
C=CCC(OC(C)=O)[C@@H]1[C@@H](N(Cc2cccc3ccccc23)C(=O)Cc2ccc(F)cc2)c2cc(OCCCO)ccc2N1C(=O)Cc1ccc(OC)cc1 (stereo not given in full)	0.0243	-0.81	0.584	0.965	-0.652	-0.197	-0.0557	-0.122	-0.0854	-0.0482
C=CCC(OC(C)=O)[C@@H]1[C@@H](N(Cc2cc3ccccc3o2)C(=O)Cc2ccc(OC)cc2)c2cc(OCCCO)ccc2N1C(=O)c1ccc(-c2ccccc2)cc1 (stereo not given in full)	0.0962	-0.71	-0.214	-0.365	0.468	-0.0767	-0.147	-0.23	-0.113	0.0856
COC(=O)C(CC#Cc1ccc2c(c1)[C@]1(C(=O)N2)[C@H](c2ccc(O)cc2)N2[C@H](c3ccccc3)[C@H](c3ccccc3)OC(=O)[C@H]2[C@@H]1C(=O)O)C(=O)OC	0.69	-0.76	0.029	0.351	0.0474	-0.175	-0.206	-0.124	-0.347	0.33
COC(=O)[C@@]1(Cc2ccc(OC)cc2)[C@H]2c3cc(C(=O)N4CCCC4)n(Cc4ccc(C)o4)c3C[C@H]2CN1C(=O)c1ccccc1	1.2	-3.68	-0.242	0.493	0.0918	0.457	0.444	-0.504	0.762	0.287
C[N+](C)(C)CCCCCCNC(=O)[C@@H]1C[C@@H]2C(=O)NCC(=O)N2[C@@H]1c1cccc(OCCO)c1	0.891	1.99	0.695	0.21	-0.359	-0.18	-0.333	-0.0317	0.602	1.96
CCCC[C@@H](O)C1=C(COc2ccccc2)Cn2c(=O)n(-c3ccccc3)c(=O)n2[C@H]1CO	-0.616	-1.52	0.0253	-0.634	-0.116	-0.124	-0.248	-0.182	-0.222	-1.62
CCOC(=O)C1=CC[C@@H](c2ccccc2)N(S(=O)(=O)c2ccc(C)cc2)[C@H]1C=C(C)C	1.45	-2.21	0.407	0.808	-0.0374	0.055	0.199	1.06	0.647	0.162
C#CCOC(=O)N[C@H](C=CCCCC)c1ccccc1	-0.0543	-0.498	-0.0624	0.44	0.368	-0.0888	0.413	1.52	1.51	-0.194
CCN(CC)c1ccc(N2CC=CC34O[C@@H]5/C=C\CCCOC(=O)C5[C@H]3C(=O)N(CCCCCO)[C@@H]4C2=O)cc1 (stereo not given in full)	-0.592	-0.376	-1.57	-1.06	-0.996	-0.203	-0.221	-0.254	0.424	-1.04
COc1ccccc1CN1C(=O)c2ccccc2[C@](Cc2ccccc2I)(C(=O)NCCN2CCOCC2)[C@@H]1c1ccc(CO)cc1	1.36	-2.96	1.01	0.688	-0.768	-0.0118	-0.144	-0.0746	0.488	1.19
COc1cc2c(cc1OC)CN(C(=O)[C@@H]1[C@H]3C(=O)O[C@H](c4ccccc4)[C@H](c4ccccc4)N3[C@H](c3ccc(OCCO)cc3)[C@@]13C(=O)Nc1ccc(C#CCCO)cc13)CC2	1.44	-1.53	1.01	1.73	1.01	0.265	0.391	1.8	1.33	1.36
CC(C)C[C@@H]1NC(=O)[C@@H]2C[C@H](C(=O)NCCCC[N+](C)(C)C)[C@H](c3cccc(OCCO)c3)N2C1=O	-0.832	-0.604	1.01	-0.863	0.348	-0.0236	0.151	-0.198	1.05	0.324
CC(C)[Si](C#C[Si](C(C)C)(C(C)C)C(C)C)(O[C@H](C)c1cn(Cc2cccc(Cl)c2)nn1)C(C)C	0.953	-0.266	0.499	1.01	0.506	-0.253	-0.243	-0.175	0.0392	1.03
COC(=O)c1c(CC[C@@H](CO)NC(=O)N[C@@H](C)Cn2cc(C3(O)CCCC3)nn2)oc(C(C)=O)c1C(=O)OC	0.467	0.884	0.0541	-0.186	-0.467	-0.0758	-0.0709	-0.368	0.711	0.282
C=CCNC(=O)[C@H]1[C@@H]2C(=O)O[C@@H](c3ccccc3)[C@@H](c3ccccc3)N2[C@@H](c2ccc(O)cc2)[C@]12C(=O)N(C(=O)OCCOC)c1ccc(C#CC3(O)CCCCCC3)cc12	0.739	-0.302	-0.326	0.487	0.205	-0.0445	0.0469	0.268	1.16	1.2
COC(=O)C(CC#Cc1ccc2c(c1)[C@]1(C(=O)N2)[C@H](C(=O)N2CCc3cc(OC)c(OC)cc3C2)[C@H]2C(=O)O[C@H](c3ccccc3)[C@H](c3ccccc3)N2[C@@H]1c1ccc(OCCO)cc1)C(=O)OC	1.41	-1.21	0.633	1.07	0.16	-0.0236	-0.159	-0.198	0.254	1.08
[N-]=[N+]=NCc1ccccc1[C@H]1OC(c2ccc(OCCCO)cc2)=N[C@@]1(Cc1ccccc1N=[N+]=[N-])C(=O)NCCN1CCOCC1	1.05	-2.34	0.528	1.19	0.305	0.16	0.432	2.06	1.79	1.45

Source: PubChem BioAssay
